Vif-APOBEC3G blk – qHTS for Inhibitors of Vif-A3G Interactions: qHTS; HeLa A3G-eYFP + Vif (tagged APOBEC3G with the HIV-1 protein that degrades it), YFP fluorescence, overnight; Potency, µM (top dose mostly 46.1 µM), inactives show at the highest dose activity, negative = active, most hits filed as inhibitors; hit rate 0.076% among 410,000; also: % is scaled to controls: 0 for no effect and ±100 for the full control effect; nearly all actives have a fitted effect of over 60% in size
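HeLa cells stably expressing Vif and C-terminally eYFP-tagged A3G, seeded overnight at 37 deg C, then exposed to compound by pintool overnight at 37 deg C. Rise in yellow fluorescence (Ex 488/Em 500-530, Acumen) marks blocked Vif-driven A3G degradation.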
GLS inh – qHTS for Inhibitors of Glutaminase (GLS). Potency, µM (titrated, usually from 45.5 µM), inactives show top-dose activity change, negative = inhibition, usual class: inhibitors. AID 624170, 2012. GLS enzymatic activity, qHTS titration. hit rate 0.21% among 410,000; also: % is scaled to controls: 0 for no effect and ±100 for the full control effect
Target sequence (O94925 whole entry, looked up): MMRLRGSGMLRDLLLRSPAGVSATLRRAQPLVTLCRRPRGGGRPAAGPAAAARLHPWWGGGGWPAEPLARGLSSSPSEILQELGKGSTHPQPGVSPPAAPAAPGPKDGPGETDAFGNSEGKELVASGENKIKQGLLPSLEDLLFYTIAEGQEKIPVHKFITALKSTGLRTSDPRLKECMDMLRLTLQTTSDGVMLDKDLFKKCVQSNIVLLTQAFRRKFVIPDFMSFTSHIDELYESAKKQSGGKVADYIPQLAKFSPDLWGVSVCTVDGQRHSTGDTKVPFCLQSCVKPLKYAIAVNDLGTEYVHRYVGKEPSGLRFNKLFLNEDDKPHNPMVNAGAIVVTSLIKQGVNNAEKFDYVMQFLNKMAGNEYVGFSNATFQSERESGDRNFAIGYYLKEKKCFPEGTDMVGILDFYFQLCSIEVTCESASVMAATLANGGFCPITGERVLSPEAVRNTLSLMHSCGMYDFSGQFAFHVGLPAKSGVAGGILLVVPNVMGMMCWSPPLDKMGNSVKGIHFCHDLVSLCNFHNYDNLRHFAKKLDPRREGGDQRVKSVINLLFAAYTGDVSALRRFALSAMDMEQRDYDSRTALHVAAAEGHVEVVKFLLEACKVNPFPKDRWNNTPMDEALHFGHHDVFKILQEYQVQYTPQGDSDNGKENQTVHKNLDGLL
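Assay buffer: 45 mM KH2PO4 pH 8.2, 0.02% Tween-20. hKGA acts on L-glutamine (1 mM solution added); product glutamate is reported by an oxidase/peroxidase Amplex Red coupling, with fluorescence taken at baseline and 30 min.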
Vif-APOBEC3F blk – qHTS for Inhibitors of Vif-A3F Interactions: qHTS. HeLa A3F-eYFP + Vif (tagged APOBEC3F with the HIV-1 protein that degrades it), YFP fluorescence increase. Potency, µM (titrated, usually from 46.1 µM), without a hit: top-dose activity, negative = active. hit rate 0.2% among 390,000. AID 602313, 2012; also: % of control where 0% means no effect; nearly all actives have a fitted effect of over 65% in size
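HeLa cells stably expressing Vif plus C-terminally eYFP-tagged A3F were seeded, incubated overnight at 37 deg C, dosed with compound, incubated overnight again at 37 deg C. Yellow fluorescence (Ex 488/Em 500-530) reported blocked Vif-mediated A3F-eYFP degradation.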
PINK1 modulator – A Quantitative High throughput Screen to Identify Chemical Modulators of PINK1 Expression; PINK1 immunofluorescence, high-content cytometry, 24 h; hit rate 0.2% among 410,000; Potency, µM (titrated, usually from 76.6 µM), for inactives: at the top dose activation (PINK1 increase), usual class: activators; active = well fitted activation curve with a large enough effect; inconclusive = small, poorly fitted or top-dose-only effect; cell line not stated here; also: % of control where 0% means no effect; nearly all actives have a fitted effect of over 65% in size
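Measures PINK1 amount and localization on or inside mitochondria by immunofluorescence. Stable cells get compounds at 5 concentrations for 24 hours before fixation and staining; CCCP controls included.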
Epigenetic derep – Quantitative High-Throughput Screen for Regulators of Epigenetic Control; hit rate 0.2% among 280,000; murine LDR cells, GFP reporter derepression, 30 h; Potency, µM (highest dose often 53.9 µM), without a hit: at the top dose GFP activation, actives largely listed as activators; AID 1865, 2009; also: % of control where 0% means no effect; nearly all actives have a fitted effect of over 60% in size
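Murine LDR cells carrying a silenced, genomically integrated CMV-driven GFP reporter were exposed to compound for 30 hours at 37 C. After PBS washes, GFP-positive cells (20–120 um objects) were counted by laser-scanning microplate cytometry.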
Numbers without * were called inactive; i = inactive; ? = inconclusive; nt = not tested or not shown; [ ] = dose if it differs, or a comment. In the library only some 0.7% were active in any assay of this set; here they are far more common. Unless noted, calls follow the shape of the dose curve; as a rule, active = well fitted curve in the direction sought with a large enough effect; inconclusive = small, poorly fitted or top-dose-only effect, or another doubt; inactive = no such curve, though single readings can be large; an effect the other way counts as inactive or inconclusive. Potency is read from the fitted curve at half-maximal effect.

SMILES	Vif-APOBEC3G blk	GLS inh	Vif-APOBEC3F blk	PINK1 modulator	Epigenetic derep
COc1ccccc1-c1ccnc(-n2ncc(C(=O)N[C@H]3CCCCNC3=O)c2C2CC2)n1	nt	nt	nt	9.8%	nt
COc1cccc(C2=CC(c3ccc(N(C)C)cc3)n3nnnc3N2)c1 (stereo not drawn)	?	23.2%	31.6µM*	7.8%	0.0%
O=[N+]([O-])c1ccc(O)c2ncccc12	-0.3%	7.4%	?	-0.3%	6.31µM*
Cc1ccc(NC(=O)CSc2nc3c(cc2C#N)C(=O)CCC3)cc1S(=O)(=O)N(C)C	-2.0%	3.0%	?	17.6%	11.9%
CN(C)CC(C)(C)CNC(=O)c1cnn(-c2nccc(-c3ccc4c(c3)OCO4)n2)c1-c1ccco1	nt	nt	nt	-0.5%	nt
COCCNC(=S)N/N=C/c1ccc(-c2ccc([N+](=O)[O-])cc2)o1	?	-2.8%	?	44.7µM*	?
CCC(=O)Nc1ccc(C2C(=O)c3ccccc3C2=O)cc1	-13.2%	45.9%	14.8%	2.0%	nt
CC(C)c1c(C(=O)N2CCN(CCO)CC2)cnn1-c1nccc(-c2cccs2)n1	nt	nt	nt	-0.1%	nt
O=C(CSc1c2c(nc3cc(Cl)ccc13)CCCC2)NCCCN1CCOCC1	-20.4%	2.5%	3.9%	1.5%	-2.1%
CC(=O)c1cccc(-c2ccnc3c2CC(C(=O)NCc2ccco2)O3)c1 (stereo not drawn)	0.891µM*	3.7%	nt	3.5%	nt
CC(=O)N1CCC[C@H]1C(=O)N1CCc2c(cnc(C)c2CNC(=O)/C=C/c2cccs2)C1	nt	nt	nt	-0.4%	nt
CC(C)(C)NC(=S)NNC(=O)c1cccc(Br)c1	2.1%	15.0%	-4.2%	1.5%	17.8µM*
O=c1[nH]c(/C=C\c2cccc(O)c2)nc(O)c1[N+](=O)[O-]	2.0%	11.1%	-9.3%	1.0%	nt
Cc1ccc(NS(=O)(=O)c2cc(C(=O)O)ccc2Cl)cc1C	nt	nt	nt	nt	-0.2%
Cc1ccccc1-n1cc(CNC(=O)CN2Cc3ccccc3OC(C)C2)cn1 (stereo not drawn)	nt	nt	nt	0.7%	nt
COc1ccc2c(c1)OC(C)CN(CCNC(=O)C1CCOC1)C2 (stereo not drawn)	nt	nt	nt	1.8%	nt
O=C1C(Cl)=C(Nc2ccc(O)cc2)C(=O)c2ccccc21	4.5%	1.26µM*	-0.7%	-1.9%	?
FC(F)(F)c1cccc(-c2nc3nc(Cl)c(Cl)nc3[nH]2)c1	?	2.0%	0.6%	2.82µM*	1.1%
NC(N)=NCCCC(N)C(=O)O (stereo not drawn)	nt	-6.2%	nt	nt	nt
CCOC(=O)CN1C=C(c2ccc3ccccc3n2)C(C[N+](=O)[O-])c2ccccc21 (stereo not drawn)	12.6µM*	0.9%	?	0.5%	2.8%
Cc1ccc2nc3n(c2c1)CCCN3	0.7%	12.9%	6.7%	1.2%	nt
CCC(C)N1C(=O)/C(=C/c2c(NCCCOC(C)C)nc3c(C)cccn3c2=O)SC1=S (stereo not drawn)	?	0.2%	i	11.3%	3.16µM*
OCC1OC([S-])[C@H](O)C(O)C1O.[Au+] (stereo partly drawn)	nt	11.2µM*	nt	nt	-1.2%
Cc1cnc(-n2ncc(C(=O)NCCN3CCOCC3)c2C2CC2)nc1-c1cccs1	nt	nt	nt	1.3%	nt
CN(C)CCNC(=O)c1ccc2c(c1)NC(=O)C(CS(=O)(=O)Cc1cccc(Br)c1)N2 (stereo not drawn)	5.8%	-22.2%	-8.3%	0.2%	-0.8%
SMILES	Vif-APOBEC3G blk	GLS inh	Vif-APOBEC3F blk	PINK1 modulator	Epigenetic derep
COc1cc(/C=C2\CC/C(=C\c3cc(OC)c(O)c(OC)c3)C2=O)cc(OC)c1O	-11.1%	13.7%	-19.2%	1.8%	?
O=S(=O)(Nc1nc2n(n1)C(c1ccccc1)C=C(c1ccc(Cl)cc1)N2)c1ccccc1 (stereo not drawn)	?	-16.3%	22.4µM*	0.3%	-2.1%
O=C1CC(C(=O)N2CCCC(c3nc(-c4ccncc4)ncc3-c3ccccc3)C2)C2(CCCCC2)O1 (stereo not drawn)	nt	nt	nt	0.6%	nt
CCCCN(C)CC(O)Cn1cc(/C=C/C(=O)c2cccs2)c2ccccc21 (stereo not drawn)	?	8.2%	28.2µM*	-5.1%	1.3%
C/C(=N\NC(=S)Nc1ccccc1C)c1ccc(O)cc1	-9.0%	10µM*	?	1.3%	10.1%
COc1cc(OC)cc(C(=O)/C=C2\Sc3ccccc3N2C)c1	2.7%	2.3%	3.4%	-1.5%	?
CCOc1cc(C(=O)Nc2cc(C)ccn2)cc(OCC)c1OCC	0.2%	-13.4%	-2.4%	0.6%	0.0%
FC(F)(F)c1ccc(N2CCN(c3ncnc4c3nnn4Cc3ccccc3)CC2)nc1	-0.2%	5.4%	-3.4%	11.2µM*	-1.0%
CCOC(=O)/C=c1\s/c(=C\c2c(OC)ccc3ccccc23)c(=O)n1CC(=O)NCC1CCCO1 (stereo not drawn)	10µM*	-1.3%	25.1µM*	3.3%[38.3 µM]	?
COc1ccc(C2CC(c3ccc(Cl)cc3)=NN2c2ccc(S(N)(=O)=O)cc2)cc1 (stereo not drawn)	-6.6%	-0.1%	0.6%	7.0%	nt
COc1cc2c(cc1O)CCN[C@@]21CS[C@H]2c3c(OC(C)=O)c(C)c4c(c3C(COC1=O)N1C2C2c3c(cc(C)c(OC)c3O)CC([C@@H]1O)N2C)OCO4 (stereo partly drawn)	nt	22.4µM*	nt	nt	nt
COCCCNc1ncnc2sc(C(=O)N3CCOCC3)c(C)c12	nt	nt	nt	1.7%	nt
Cc1cc(/C=N/NC(N)=S)c(O)c(/C=N/NC(N)=S)c1	-6.3%	?	?	44.7µM*	1.1%
Cc1cc2nc3c(=O)n(CCc4ccccc4)c(=O)[nH]c3nc2cc1N	?	8.8%	6.31µM*	17.1%	0.1%
CCN(CC)C(=O)CSC1=Nc2ccccc2C2=NC(c3ccccc3)C(=O)N12 (stereo not drawn)	0.3%	12.6µM*	-9.5%	0.6%	-1.0%
COc1ccc([C@H]2CC(=O)C=C(c3ccc(NC(C)=O)cc3)C2)cc1OC	-4.1%	-0.8%	2.9%	1.0%	nt
COC(=O)c1scc(S(=O)(=O)C(C)C)c1N/N=C(\C#N)C(=O)c1ccc(Cl)cc1	-0.1%	?	15.6%	39.8µM*	-0.3%
CCCCN1/C(=C/c2ccc3ccccc3[n+]2CC)Sc2ccccc21	?	-10.8%	?	11.2µM*	3.16µM*
COc1ccc(Nc2sc(C(=O)c3ccc(Cl)cc3)c(N)c2C(=O)Nc2ccccc2OC)cc1	-7.5%	-0.3%	2.2%	15.8µM*	3.9%
CN(C)S(=O)(=O)c1ccc(Cl)c(NC(=O)CSc2nc3c(cc2C#N)C(=O)CCC3)c1	0.6%	9.5%	-7.6%	6.5%	25.1µM*
Cc1ccccc1NS(=O)(=O)c1cccc(C(=O)Nc2cccc(C(=O)O)c2)c1	0.8%	1.3%	2.0%	1.8%	nt
COc1cc(CN2CCN(Cc3ccc(C)cc3)C(CCO)C2)cc(OC)c1O (stereo not drawn)	-0.1%	7.08µM*	10.7%	1.7%	-7.2%

Screens as filed in PubChem BioAssay.
